# Shown are actives, neighbours in structure and some others; about 13% of the full set was active somewhere.
# USP30 block – inhibitors of human USP30 deubiquitinase | inhibition, % at 25 µM | purified USP30, Ub-rhodamine cleavage fluorescence | Ubiquitin carboxyl-terminal hydrolase 30 (Homo sapiens), Q70CQ3 | hit rate 5.3% among 47,000
# Target sequence (Q70CQ3 whole entry, looked up): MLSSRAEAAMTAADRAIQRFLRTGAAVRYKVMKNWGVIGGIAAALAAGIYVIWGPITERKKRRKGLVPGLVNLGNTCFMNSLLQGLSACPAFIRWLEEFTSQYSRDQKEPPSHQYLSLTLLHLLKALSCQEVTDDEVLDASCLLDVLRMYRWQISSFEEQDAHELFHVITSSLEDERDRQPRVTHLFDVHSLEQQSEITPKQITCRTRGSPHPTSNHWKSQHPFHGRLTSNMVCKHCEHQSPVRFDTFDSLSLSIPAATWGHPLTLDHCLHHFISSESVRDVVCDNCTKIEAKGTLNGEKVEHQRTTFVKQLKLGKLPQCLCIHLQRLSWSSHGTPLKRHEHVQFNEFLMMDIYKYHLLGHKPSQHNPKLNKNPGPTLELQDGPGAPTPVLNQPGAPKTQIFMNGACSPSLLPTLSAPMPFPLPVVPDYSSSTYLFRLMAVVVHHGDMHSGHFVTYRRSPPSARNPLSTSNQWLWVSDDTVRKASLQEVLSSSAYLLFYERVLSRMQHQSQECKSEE
# USP28 inh – inhibitors of human USP28 deubiquitinase; Ubiquitin carboxyl-terminal hydrolase 28 (Homo sapiens), Q96RU2; purified USP28, Ub-rhodamine cleavage fluorescence, 30 min; inhibition, % at 25 µM; hit rate 3% among 47,000
# USP10 inh – inhibitors of human USP10 deubiquitinase; purified USP10, Ub-rhodamine fluorescence, 60 min; inhibition, % at 20 µM; Ubiquitin carboxyl-terminal hydrolase 10 (Homo sapiens), Q14694; hit rate 1.1% among 47,000; AID 1645856, 2021
# USP7 inh – inhibitors of human USP7 deubiquitinase | Ubiquitin carboxyl-terminal hydrolase 7 (Homo sapiens), Q93009 | purified USP7, Ub-rhodamine cleavage fluorescence | inhibition, % at 20 µM | hit rate 0.3% among 47,000
# USP17 block – inhibitors of human USP17 deubiquitinase | Ubiquitin carboxyl-terminal hydrolase 17-like protein 5 (Homo sapiens), A8MUK1 | purified USP17, Ub-rhodamine cleavage fluorescence, 3 h | inhibition, % at 50 µM | hit rate 6.5% among 47,000 | AID 1645855, 2021
# USP8 inh – inhibitors of human USP8 deubiquitinase. purified USP8, Ub-rhodamine cleavage fluorescence, 30 min. inhibition, % at 20 µM. Ubiquitin carboxyl-terminal hydrolase 8 (Homo sapiens), P40818. hit rate 4.2% among 47,000. AID 1645853, 2021
# Starred values were filed as active, the others as inactive; x = no result given. No stated cut-off is given here; in the data, active means inhibition above about 30%; inactive means the rest.
SMILES,USP30 block,USP28 inh,USP10 inh,USP7 inh,USP17 block,USP8 inh
Fc1ccc(F)c(-c2nnc(-c3ccc(-n4ccnc4)nc3)o2)c1,24.5,16.7,-4.2,-12.7,46.5*,24.9
Cc1ccccc1Cn1c(=O)n(CCC(=O)NCc2ccco2)c(=O)c2ccccc21,-5.2,6.2,15.6,-6.7,-1.9,38.0*
COc1c(-c2ccccc2)c2ccccc2[nH]c1=O,6.0,-0.4,4.4,-2.6,1.4,6.5
COc1ccc(CCNc2ncnc3c2sc2nc(N4CCCC4)c4c(c23)CC(C)(C)OC4)cc1OC,-0.2,0.5,-11.2,7.8,4.6,18.1
COc1cccc(NC(=O)c2oc3ccccc3c2NC(=O)COc2cccc(OC)c2)c1,6.2,0.1,34.7*,3.5,-3.7,-8.6
O=C(N[C@H]1[C@H](O)[C@H](O)C[C@@H]1C1CCCCC1)C1CC1,48.8*,15.8,1.1,2.1,21.1,1.0
CC(=O)Nc1ccc(-n2cnc(C(=O)NC3CCC(C)CC3)c2)nc1 (centres undefined),-86.7,-1.7,1.9,1.9,11.8,-0.2
COc1ccc(C2(c3nnc(C4CC4)o3)CCOCC2)cc1,-1.2,-13.5,0.2,0.0,-8.2,1.3
O=C(Cn1c(=O)n(Cc2ccc(F)cc2)c(=O)c2ncccc21)N1CCCc2ccccc21,14.6,13.4,-5.3,-134.4,7.3,1.3
Cc1ccc2nc(-c3cccc(NC(=O)C(C)C)c3)[nH]c2c1,20.7,26.3,1.4,6.7,49.2*,64.9*
Cc1nnc(-c2c(S(=O)(=O)NC3CCCCC3)c(C)n(C)c2C)o1,-20.8,-6.5,-1.6,1.2,-16.5,-8.5
COc1ccc(C(=O)Nc2ccccc2C(=O)NCc2ccccc2)cc1,91.7*,23.4,7.0,4.9,15.7,16.0
O=C(c1ccc(Cn2c(=O)[nH]c3ccccc3c2=O)cc1)N1CCN(c2ccc(F)cc2)CC1,48.1*,17.9,8.1,5.9,10.0,0.9
COC(=O)c1ccc(CSc2nc3ccncc3n2C(C)C(=O)OC)cc1 (centres undefined),0.1,9.5,-5.2,5.4,0.3,-16.5
Cc1c(C(=O)N2CCOCC2)cc(-c2ccccc2)n1C,x,x,-0.4,0.5,-3.7,-1.4
CC(C(=O)Nc1ccccc1)n1cnc2nc(N3CCCCC3)ncc2c1=O (centres undefined),-124.8,-21.6,-2.3,-1.4,69.5*,-0.4
O=c1c2nnn(Cc3ccccc3)c2ncn1Cc1nc(-c2cccc(Cl)c2)no1,35.6*,14.3,1.5,4.5,-6.9,15.2
O=C(NC1CCc2ncc(C(F)(F)F)n2C1)C1CCCC1 (centres undefined),16.3,9.9,1.0,-0.7,5.6,3.5
COCCn1c(C(=O)Nc2ccccc2Cl)cc2c(=O)n(C)c(=O)n(C)c21,-3.0,-9.9,1.9,-0.2,36.2*,-10.4
O=C(NCc1cccc(Cl)c1)c1cc(CN2CCOCC2)on1,16.2,0.5,2.4,-0.2,-0.7,0.5
O=C(Cn1c(=O)n(-c2ccc(F)cc2)c2ncccc21)NCc1ccccc1,8.8,23.3,6.7,5.9,17.6,37.2*
CC(=O)N1CCc2cc(S(=O)(=O)Nc3ccccc3C)ccc21,-16.5,-10.3,2.0,x,-5.5,0.2
O=C(Nc1ccc(F)cc1)c1cn(CC(O)c2ccc3c(c2)OCO3)nn1 (centres undefined),15.3,0.4,5.9,5.0,1.8,0.0
C/C(=C\C(=O)O)CC/C=C(\C)CCC(=O)O,13.3,1.2,0.0,0.5,-4.2,1.6
O=C(C(Sc1ccccc1)c1ccccc1)N1CCN(c2cccc(C(F)(F)F)c2)CC1 (centres undefined),30.7*,23.2,10.5,16.5,x,7.4
SMILES,USP30 block,USP28 inh,USP10 inh,USP7 inh,USP17 block,USP8 inh
Cc1cc(C)c(NC(=O)CSc2nc3cn(C)nc3c(=O)n2CC2CC2)c(C)c1,69.8*,17.9,13.5,5.4,60.8*,41.9*
Cc1ccc2nc(N(CCCN(C)C)C(=O)COc3ccccc3)sc2c1,41.0*,21.5,-2.8,-120.9,35.6*,2.0
COc1ccc(CCNC(=O)c2cc3ccccc3s2)cc1OC,-25.7,86.0*,0.4,-1.5,-17.7,-14.3
Cc1nnc(-c2coc(S(=O)(=O)N3CCN(c4ccc(F)cc4)CC3)c2)o1,17.5,4.0,-7.6,2.5,13.8,9.8
O=C(Cn1c(=O)n(Cc2ccc3c(c2)OCO3)c(=O)c2ncccc21)NCc1ccccc1,84.9*,61.7*,-0.8,1.2,75.9*,38.5*
CC(C)CCNC(=O)c1cnn2c(C(F)(F)F)cc(-c3ccccc3)nc12,-2.7,-8.6,8.9,-10.1,-1.1,-24.5
Clc1ccccc1-n1cc(-c2ccccc2)c2c(N3CCOCC3)ncnc21,0.5,-0.3,4.8,-147.3,-2.0,-6.5
CCCCCCCc1cc(O)cc(O)c1,20.4,76.7*,8.1,8.3,4.8,14.2
O=C(COc1ccc(C(=O)OCc2csc(-c3ccccc3)n2)cc1)Nc1cccc(C(F)(F)F)c1,33.0*,9.4,14.4,1.7,30.6*,17.8
O=C(COc1nsnc1N1CCOCC1)Nc1ccc(F)c(F)c1,56.9*,13.4,0.8,-3.7,2.8,-21.7
Cc1sc(NC(=O)CN2CCOCC2)nc1-c1ccc2c(c1)CCN2C(=O)C(C)C,-29.6,0.0,-4.5,-22.0,-7.5,-35.3
Cc1ccc(NC(=O)c2ccn(COc3ccc(F)cc3)n2)nc1,8.0,9.6,5.6,x,59.9*,2.4
O=C(CNC(=O)c1ccc2c(c1)OCO2)Nc1nc2ccccc2[nH]1,2.8,-7.1,0.9,-0.1,-1.2,-11.3
CC(=O)Nc1cc(NC(=O)CSc2nnc(-c3ccco3)c(-c3ccco3)n2)ccc1C,-103.0,3.3,-3.2,-81.4,46.0*,73.2*
COc1ccccc1NC(=O)CN1CCc2ccccc2C1,19.9,9.6,1.3,5.4,-0.3,-0.7
COc1ccc(OCn2ccc(C(=O)Nc3cnn(C)c3C)n2)cc1,-5.1,1.3,-0.1,-0.1,x,0.8

# Compound activity (PubChem BioAssay)
